# Tgondii IFNg – T. gondii growth inhibition with IFN-gamma, primary screen, cell-based; Toxoplasma gondii growth in IFN-gamma-treated host cells; active compounds read low; activity change, negative = inhibition, % (no concentration beside the values); 69,000 compounds, 3.8% hits; in the data active means activity change below about -70%, passing the limit was not always enough;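 further: host cells are HeLa cells infected with Toxoplasma gondii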
# An asterisk follows results filed as active; i = inactive; ! = not confirmed by another sample. The entries come from a sample that favours hits as a whole.
SMILES,Tgondii IFNg
Cc1ccc(C)c(NS(=O)(=O)c2cc3c4c(c2)CCN4C(=O)CC3)c1,2.3
O=C(Nc1ccc2c(c1)ncn2-c1ccccc1)c1cccs1,-95.3*
CCOC(=O)c1nc(NCCc2ccc(C)cc2)c2ccccc2n1,-72.5*
CC1=C(C(=O)Nc2ccc(C)c(C)c2)C2(CCN(C(C)C)CC2)OC1=O,60.2
CNc1ncccc1[C@@H]1C[C@H](NC(=O)c2ccccc2)C[C@H](C(C)C)O1,-4.5
CCn1c(C)nc2cc(NC(=O)CCN3CCN(c4ccccn4)CC3)ccc21,2.5
COc1cc(NC(=O)CNCc2cc(F)ccc2F)ccc1Cl,-5.5
NC(=O)c1csc(-c2ccc(F)cc2F)n1,-107.4*
N#Cc1c(NC(=O)C2CC(c3cccc(Br)c3)=NO2)sc2c1CCC2 (stereo not given),-20.2
CN(C)C1(CNc2nccc(C3CCCC3)n2)CCOCC1,-0.6
Cc1ccc(CN2CCC3(CC2)CCN(C(=O)C2CC=CC2)C3)cc1,-2.9
CCOC(=O)c1nn(CCc2ccccc2)c2c1CN(C(=O)c1cnccn1)CC2,8.8
CC1CCCCN1C(=O)c1cc(-c2cnc(-c3ccccc3)nc2)cn1C (stereo not given),i
Cc1oc(-c2ccccc2)nc1Cn1nnc(-c2nc(-c3ccc(F)c(Br)c3)no2)c1C,9.2
COCCSc1nnc(NC(=O)c2ccco2)s1,192.0
NC(=O)Cc1csc(NC(=O)C2CC(c3ccccc3Cl)=NO2)n1 (stereo not given),-6.7
c1ccc(-n2ncnc2-c2csc(-c3ccncc3)n2)cc1,-92.8*
O=C(Nc1cccc(-n2cnnn2)c1)c1ccccc1,2.2
COc1cc(OC)c(NC(=O)Nc2ccc(-c3nc(-c4ccccc4)co3)cc2)cc1Cl,-85.0*
CC(=O)Nc1ncc(-c2cccc(C3CCCN(C(=O)OC(C)(C)C)C3)n2)s1 (stereo not given),-61.4
Cc1cccc(CN2CCC3(CC2)N=C(c2cccc(C)c2)C(=O)N3)c1,-71.5
Cc1ccc(C(=O)CSc2ncn(-c3ccccc3)n2)cc1,12.1
COc1ccc(OCC(=O)NCCc2csc(-c3ccc(F)cc3)n2)cc1,51.3
N#Cc1cccc(-c2ccc(C3[C@@H]4CN(C(=O)Nc5ccc(C(F)(F)F)cc5)C[C@H]3N4)cc2)c1 (stereo not given in full),-73.3*!
CCc1ncnc2c1CCN(S(=O)(=O)C1CC1)CC2,4.2
SMILES,Tgondii IFNg
COc1ccccc1CNC(=O)CN1C(=O)CCc2cc(Br)ccc21,62.7
COc1ccc(-c2c(C)nn3c(C4CCN(Cc5ccccc5)C4)ccnc23)cc1OC (stereo not given),-10.5
COc1ccc(Cl)cc1C(=O)NCCc1csc(-c2ccc(F)cc2)n1,-83.5*
CC(C)N(C)Cc1ncn2c1CN(C(=O)NCc1cccc(F)c1)CCC2,-4.6
COc1ccc(S(=O)(=O)N2CC3CCC2C3Oc2cccnc2)cc1 (stereo not given),-4.4
Cc1nc(NC(=O)c2cnccn2)ccc1Br,455.5
COc1ccc(S(=O)(=O)N(C)C[C@@H]2OCCCC[C@@H](C)Oc3ccc(NC(=O)Cc4ccccc4)cc3C(=O)N([C@@H](C)CO)C[C@@H]2C)cc1,-32.1
COc1ccc(-n2c(=O)c(C(=O)Nc3ccc4c(c3)OCO4)c(O)c3cccnc32)cc1,106.5
CCc1ccc2oc(=O)cc(CN3CCN(Cc4nc(-c5ccccc5C)oc4C)CC3)c2c1,1.4
Cc1ccc(Cl)cc1-n1c(C2CCC2)n[nH]c1=O,-5.2
Cc1cccc(-c2nc(C)c(CCNS(=O)(=O)c3ccccc3F)s2)c1,i
NC(=NCCCCCCN=C(N)/N=C(\N)Nc1ccc(Cl)cc1)/N=C(\N)Nc1ccc(Cl)cc1,-82.4*
CCCCOc1ccc(C(=O)NCCc2csc(-c3ccc(F)cc3)n2)cc1,-61.5
CN(C)C(=O)c1cccc(-c2ccc(C3[C@@H]4CN(Cc5ccccc5F)C[C@H]3N4)cc2)c1 (stereo not given in full),-5.6
Cc1ccc(C2(O)CCN(C(=O)CN3CCOC3=O)CC2)nc1,-2.1
O=C(NCCc1c[nH]c2ccccc12)C1=C2CCCN2c2ccc(F)cc2S1(=O)=O,184.8
Clc1cc2c(cc1-c1nccn1-c1ccc(Oc3nn[nH]n3)cc1)OCO2,2.3
CCN(CC)C(=O)CC1CC2(CCN(C(=O)N3CCCC3)CC2)Oc2ccccc21 (stereo not given),-10.9
Fc1cccc(-c2nnc(CN3CCCCC3CCN3CCOCC3)o2)c1 (stereo not given),2.9
N#CCNC(=O)c1ccc(-c2ccnc(Nc3ccc(N4CCOCC4)cc3)n2)cc1,-80.4*
CS(=O)(=O)N1CCc2sc(C(=O)Nc3ccccc3F)cc21,-18.7
CN1C(=O)N(CCc2ccccc2)C(=O)C12CCN(Cc1ccccc1-c1ccco1)CC2,-42.9
COc1ccc(C(=O)Nc2ccc3nc(C)c(C)nc3c2)cc1OCc1ccccn1,10.6
Cc1ccc(Nc2nc(C(=O)Nc3cccc(Cl)c3)nc3ccccc23)cc1,5.2
COCCN(C)C(=O)c1ncn2c(C3CCN(C(=O)C4CCCC4)CC3)ccnc12,-1.2
SMILES,Tgondii IFNg
Cc1nc(Cc2ccccc2)sc1C(=O)Nc1ccc2c(c1)NC(=O)C(C)O2 (stereo not given),-12.2
COc1ccc(CN(C)C[C@@H]2OCCCC[C@H](C)Oc3ccc(NC(=O)C4CCCCC4)cc3C(=O)N([C@@H](C)CO)C[C@@H]2C)cc1,92.9
CCn1cnnc1CCNc1nc(-c2ccncc2)nc2c1CCNC2,-5.0
CC(Cc1ccccn1)NS(=O)(=O)CCN1C(=O)CCC1=O (stereo not given),-7.5
C=CCn1c(=S)sc2c(C(C#N)C#N)ncnc21,-102.1*
O=C(c1ccc(OCCN2CCCCC2)cc1)c1c(-c2ccc(O)cc2)sc2cc(O)ccc12,-16.9
CCC(c1nc2ccc(C)cc2[nH]1)n1ccnc1-c1ccoc1 (stereo not given),8.5
Cc1ccc(-c2coc(-c3ccc(NC(=O)Nc4ccc(F)cc4F)cc3)n2)cc1,13.7
CC(C)c1ccc2[nH]c(=O)c(CNc3ccc4[nH]ncc4c3)cc2c1,-81.8*
OCCOc1cccc(-c2nc[nH]c2-c2ccccc2)c1,22.4
COc1cccc(-n2c(=O)c(C(=O)Nc3ccc(F)cc3F)c(O)c3cccnc32)c1,18.5
CNC(=O)CN1C(=O)CCC12CCCN(C(=O)c1ccco1)C2 (stereo not given),-22.0
CC(C)(C)c1[nH]cnc1/C=c1\[nH]c(=O)/c(=C/c2ccccc2)[nH]c1=O,-87.2*
CO/N=C1\CC(C)(C)Cc2c(-c3ccn(C(=O)c4cccs4)n3)sc(SC)c21,-76.2*
Cc1nn2c(C3CCCN(C(=O)OC(C)(C)C)C3)ccnc2c1-c1cccs1 (stereo not given),-77.0*
O=C(Cn1ncc2c(N3CCCCC3)ncnc21)NCc1ccncc1,-28.9
O=C(Cn1ncc2c(N3CCN(c4ccccn4)CC3)ncnc21)NCc1ccc(F)cc1,-99.9*
CCn1ncc2c1C(COC)N(C(=O)CCc1ccccc1C)CC2 (stereo not given),-6.8
CC[N+](CC)(CC)CCC(O)(c1ccccc1)C1CCCCC1 (stereo not given),21.8
CCN(CC)c1ncnc2c1cnn2CC(=O)NCc1cccc(C(F)(F)F)c1,146.3
c1ccc(Cn2c3ccccc3c3ccccc32)cc1,-16.3
COc1ccccc1NC(=O)c1c(O)c2cccnc2n(-c2ccccc2)c1=O,-46.9
